Results taken from PubChem BioAssay AID1986 (Sanford-Burnham Center for Chemical Genomics, 2009).
“And” between values parts separate entries of the source, which are not always exact repeats. Equal values may be shown once. Hit rate of the full screen: of about 290,000 compounds, about 890 (0.31%) were called active. Rule as the data show it: active = inhibition mostly above about 52% (no sharp cut-off); inactive = mostly below about 76%. Many of the other results were omitted from the sample, so actives are more common in it than they were.

Assay: cell-free HIV fusion peptide-binding blockers – biochemical, uHTS, fluorescence dequenching, primary screen (AID 1986)
Settings: 30 min, stronger effect = higher value
[1] = measured here: repeat confirmation average inhibition, at 18.6 µM

| Structure (SMILES) | inhibition (at 20 µM) | inhibition [1] [%] |
| --- | --- | --- |
| Cc1ccccc1N=Cc1c(O)n(-c2nccs2)c(=O)c2ccccc12 | 2.3% (inactive) |  |
| Cc1ccccc1CN1C(=O)C(C)S/C1=N/N=C/c1ccco1 (centres undefined) | 4.6% (inactive) |  |
| Cc1cc(/C=C2\SC(=S)N(Cc3ccco3)C2=O)c(C)n1-c1ccccc1 | 43.7% (inactive) |  |
| N#CC1CC(c2ccc([N+](=O)[O-])cc2)=NN1c1ccc([N+](=O)[O-])cc1 (centres undefined) | 83.7% (active) |  |
| NS(=O)(=O)c1ccc(N=Nc2ccc(O)c3ncccc23)cc1 | -1.1% (inactive) |  |
| COc1cc(/C=C2/C(=N)N3C(=NC2=O)SN=C3S(C)(=O)=O)ccc1OS(=O)(=O)c1ccc(C)cc1 | 72.4% (active) |  |
| O=C(c1ccccc1)N1N=C(c2ccccc2)CC1c1ccccc1 (centres undefined) | 1.1% (inactive) |  |
| COc1ccc(/C=C2\N=C(c3ccc(C)cc3)OC2=O)cc1 | 1.1% (inactive) |  |
| NC(=O)N/N=C/c1c(Sc2nnnn2-c2ccccc2)nc2ccccn2c1=O | 0% (inactive) |  |
| COc1cc(CNc2ccc(S(N)(=O)=O)cc2)ccc1OCC(=O)NC1CCCCC1 | -1% (inactive) |  |
| COCCCNC(=O)c1ccc(CS(=O)(=O)c2cccc(C(F)(F)F)c2)o1 | -1.7% (inactive) |  |
| O=C1/C(=C/C=C/c2ccccc2)Oc2c1ccc(O)c2CN1CCN(CCO)CC1 | 128% (inactive) |  |
| C[C@H]1c2cccc(O)c2C(O)=C2C(=O)[C@]3(O)C(O)=C(C(N)=O)C(=O)[C@@H](N(C)C)[C@@H]3[C@@H](O)[C@@H]21 | 16% (inactive) |  |
| COc1ccc(N2CC(O)=C(c3n(C)c4ccccc4[n+]3C)C2=N)cc1 | 1.6% (inactive) |  |
| O=[N+]([O-])c1cc(Cl)cc(/C=N/Nc2nc3ccccc3s2)c1O | 31.5% (inactive) |  |
| CC(=O)Nc1c(-c2cc(=O)oc3cc(C)ccc23)oc2ccccc12 | -0.7% (inactive) |  |
| Cc1cccc(NC(=O)CN2C(=O)N/C(=C/c3ccc(-c4cccc(C(=O)O)c4C)o3)C2=O)c1 | 28.4% (inactive) |  |
| CC(C)(C)C(=O)NC(=S)Nc1ccccc1C(N)=O | -0.3% (inactive) |  |
| Cn1c(CCNC(=O)C(C)(C)C)nc2ccccc21 | 1.8% (inactive) |  |
| CN(C)CCCN1C(=O)C2CCc3[nH]c4ccccc4c3C2C1=O (centres undefined) | -1% (inactive) |  |

| Structure (SMILES) | inhibition (at 20 µM) | inhibition [1] [%] |
| --- | --- | --- |
| COc1ccc([N+](=O)[O-])cc1NC(=O)COC(C)=O | -1.8% (inactive) |  |
| COc1ccc(CN2CSC(=S)N(Cc3ccc(OC)cc3)C2)cc1 | -1.4% (inactive) |  |
| O=C1O/C(=C/C(=O)N2CCOCC2)c2ccccc21 | 1.9% (inactive) |  |
| Cc1c(N2C(=O)/C(=C\c3ccc(N(C)C)cc3)N(C)C2=S)c(=O)n(-c2ccccc2)n1C | 52.4% (active) | 74.6 |
| COC/C=C/C1=CC2=CC(=O)C(C)(OC(=O)CCC(=O)OC)C(=O)C2=CO1 (centres undefined) | 45% (inactive) |  |
| N#C/C(=C\c1ccc(N2CCCCC2)o1)C(N)=O | 91.9% (active) |  |
| Cc1ccc(-c2csc3ncnc(SCC(=O)O)c23)cc1 | 0.9% (inactive) |  |
| COc1cc(NC(=O)C2CC(c3c(F)cccc3Cl)=NO2)cc(OC)c1OC (centres undefined) | 0% (inactive) |  |
| N#Cc1c(N)sc2c1CCN(CCc1ccccc1)C2 | 8.1% (inactive) |  |
| C(=C\c1ccccc1)/CNn1cnnc1 | -2.1% (inactive) |  |
| COc1cc(/C=C2/C(=O)NN(c3cccc(Cl)c3)C2=O)cc(Br)c1O | 102% (active) | 95.1 |
| COc1ccc(OC)c(C(=O)c2c(C)oc3cc([N+](=O)[O-])c(O)c([N+](=O)[O-])c23)c1 | -0.7% (inactive) |  |
| CCCCCn1c(=O)[nH]c2cc(C(=O)NCCN3CCCCC3C)ccc2c1=O (centres undefined) | 0.7% (inactive) |  |
| COc1ccc2nc3cc(Cl)ccc3c(Nc3cc(C(C)C)c(O)cc3C)c2c1 | -5.4% (inactive) |  |
| CN1CCC2(CC1)C1CN(C)CC=C1C(C#N)=C(N)C2(C#N)C#N (centres undefined) | 51.5% (active) and 103% (active) | 50.3 |
| Cc1ccc(C(=O)CC(C(=O)O)n2cncn2)cc1 (centres undefined) | 1.7% (inactive) |  |
| CC(C)N1CC=C2C(C#N)=C(N)C(C#N)(C#N)C(c3ccccc3)C2C1 (centres undefined) | 86.9% (active) |  |
| CC(=O)NCCn1c(SCC(=O)NCCC(C)C)nc2ccccc2c1=O | -1.8% (inactive) |  |
| COc1ccc2cc(/C=C3\SC(=S)NC3=O)c(N3CCOCC3)nc2c1 | 63.1% (active) |  |
| COC(=O)c1cc(C(=O)c2ccccc2)n2c(=O)/c(=C\N(C)C)sc12 | 2.2% (inactive) |  |

| Structure (SMILES) | inhibition (at 20 µM) | inhibition [1] [%] |
| --- | --- | --- |
| COc1ccccc1/C=C(/C(=O)NCCCn1ccnc1)c1ccccc1 | 0.9% (inactive) |  |
| CCN1C(=O)/C(=C/N2CCc3ccccc32)SC1=S | 112% (active) | 63 |
| CCCNC(=O)NC(=O)CSc1nnc(C)n1N | 1.6% (inactive) |  |
| COc1ccc(CNCCCC(=O)Nc2c(Cl)ccc(C)c2Cl)cc1OC | -0.3% (inactive) |  |
| COc1ccc2nc(N3CCCCC3)c(/C=C3\SC(=S)NC3=O)cc2c1 | 53.6% (active) |  |
| COC(=O)C1=NN(c2ccc(OC)cc2)C2C(=O)N(c3ccccc3OC)C(=O)C12 (centres undefined) | -0.7% (inactive) |  |
| CCOc1ccc(/C=C2/C(=O)N(c3ccc(OC)cc3)C(=S)N2CC(=O)OC)cc1OCC | 2.5% (inactive) |  |
| CCOc1ccc(/C=C2/SC(=S)N(C(C(=O)O)c3ccccc3)C2=O)cc1OCC (centres undefined) | 56.2% (active) |  |
| CCCNC(=O)Cn1c(=O)/c(=C\c2ccc(-c3ccc([N+](=O)[O-])cc3)o2)s/c1=C\C(=O)C(C)(C)C | 145% (inactive) |  |
| COc1cc(N2CCCC2)c(OC)cc1/C=c1/sc2nc3ccccc3n2c1=O | -3.3% (inactive) |  |
| Cc1ccc(/C=C2\SC(=S)N(C3CCS(=O)(=O)C3)C2=O)o1 (centres undefined) | 25.1% (inactive) |  |
| CCOc1ccc(NC(=O)C2CSC(c3ccncc3)=N2)cc1 (centres undefined) | 1.2% (inactive) |  |
| COc1ccccc1-c1nnc(SCC(=O)N2CCC(C)CC2)o1 | -1.2% (inactive) |  |
| CN1/C(=C\C=C2/SC(=S)N(CC(=O)O)C2=O)C(C)(C)c2ccccc21 | 148% (inactive) |  |
| CN(C)c1cncc(C(=O)O)c1 | -0.6% (inactive) |  |
| O=C(CC1Sc2ccccc2NC1=O)NCc1cccc(Cl)c1 (centres undefined) | 1% (inactive) |  |
| CC1=CC(=C(C#N)c2nc3ccccc3s2)C=C(C)N1c1ccc(F)cc1F | 22.6% (inactive) |  |
| COc1ccc2c(c1OC)C[N+]1([O-])CCc3cc4c(cc3C1C2)OCO4 (centres undefined) | -1.5% (inactive) |  |
| CCN1CCN(S(=O)(=O)CC2(C)C3CCC2(C)C(=O)C3Br)CC1 (centres undefined) | -1.8% (inactive) |  |
| Cc1c(C(=O)O)sc2nc(/C=C/c3cccc(O)c3)[nH]c(=O)c12 | 5.5% (inactive) |  |
